Sampled rows, rich in hits. Any-hit rate of the full collection: about 11%.
ALDH1A1 inh = blocks purified human ALDH1A1 activity | Potency, µM (doses to about 75.3 µM), most hits filed as inhibitors | AID 1030 | hit rate 7.3% among 220,000 | Purified ALDH1A1, NADH fluorescence, propionaldehyde substrate | P00352
NPSR antag = blocks cAMP signaling of the human neuropeptide S receptor. Q6W5P4. hit rate 1% among 220,000. Potency, µM (titrated, usually from 38.3 µM), actives largely listed as inhibitors. CHO-NPSR cells, cAMP TR-FRET, antagonist mode; active means well fitted curve in the direction sought with a large enough effect; inconclusive means small, poorly fitted or top-dose-only effect, or another doubt; inactive means no such curve, though single readings can be large; an effect the other way counts as inactive or inconclusive; further: nearly all actives have a fitted effect of over 50% in size
Target sequence (Q6W5P4 whole entry, looked up): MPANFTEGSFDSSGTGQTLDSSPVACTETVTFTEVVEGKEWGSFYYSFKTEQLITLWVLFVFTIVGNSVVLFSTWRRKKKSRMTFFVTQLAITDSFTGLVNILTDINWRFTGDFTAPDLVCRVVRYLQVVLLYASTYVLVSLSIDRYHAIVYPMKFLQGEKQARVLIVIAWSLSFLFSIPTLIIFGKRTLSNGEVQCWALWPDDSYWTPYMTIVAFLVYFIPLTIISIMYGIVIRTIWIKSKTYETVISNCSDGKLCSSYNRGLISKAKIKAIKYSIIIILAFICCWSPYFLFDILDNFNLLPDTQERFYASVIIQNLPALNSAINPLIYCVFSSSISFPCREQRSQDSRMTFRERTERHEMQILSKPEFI
HPGD block = HPGD (human) dehydrogenase inhibition | P15428 | purified HPGD, NADH fluorescence kinetic, PGE2 substrate | Potency, µM, usual class: inhibitors | hit rate 4.3% among 150,000
Target sequence (P15428 whole entry, looked up): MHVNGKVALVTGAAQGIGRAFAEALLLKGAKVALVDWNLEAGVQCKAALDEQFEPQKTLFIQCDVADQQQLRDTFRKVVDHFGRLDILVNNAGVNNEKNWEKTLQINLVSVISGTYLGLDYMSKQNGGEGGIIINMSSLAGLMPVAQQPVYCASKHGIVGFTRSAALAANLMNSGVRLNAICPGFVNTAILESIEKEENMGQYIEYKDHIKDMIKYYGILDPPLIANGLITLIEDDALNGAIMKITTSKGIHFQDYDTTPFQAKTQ
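NADH formation kinetics: reaction with 30 uM PGE2 and 1 mM NAD+ (final), 20 nM enzyme, Tris-HCl pH 8 with Tween 20, after 15 min compound preincubation at room temperature. Fluorescence change, last versus first of five reads.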
IMPase Li cell = IMPase inhibition in cells with lithium potentiation; CHO-M1 cells, IP1 TR-FRET (IP-One), carbachol + lithium; Potency, µM (doses to about 59.4 µM), hits mostly inhibitors; hit rate 0.35% among 210,000; AID 1457; active means well fitted curve in the direction sought with a large enough effect; inconclusive means small, poorly fitted or top-dose-only effect, or another doubt; inactive means no such curve, though single readings can be large; an effect the other way counts as inactive or inconclusive;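 further: IP1 builds up when IMPase is blocked and the TR-FRET signal falls; nearly all actives have a fitted effect of over 50% in size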
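Concentration–response in CHO-M1 cells, lithium-potentiated; 30 min at 37C. IP1 detected by competitive TR-FRET after 10 min lysis at RT. Hill-fitted AC50.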
PNC assembly inh = perinucleolar compartment assembly inhibition. AID 2417. PC3M PTB-GFP, PNC prevalence imaging, 16 h; hits give low values. activity change (PNC), negative = inhibition, % at 10 µM. hit rate 3.1% among 140,000;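 active means readout at or below -70, meaning at least 70% loss of cells showing the perinucleolar compartment, a nuclear body marking cancer cells; inconclusive means readout between -30 and a set limit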
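Compounds are pinned in duplicate onto adhered PC3M cells stably expressing GFP-tagged PTB and incubated 16 h at 37 C. Cells are then fixed, nuclei stained with Hoechst, and PNC-positive cells counted.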
IMPase cell inh = membrane-permeable compound that blocks inositol monophosphatase; 120,000 tested, under 10 active; inhibition (IP1 accumulation), % at 46.1 µM; P97697; CHO-M1 cells, IP1 accumulation, HTRF TR-FRET ratio; active means well fitted curve in the direction sought with a large enough effect in the signal ratio, not every such curve was filed as active; inconclusive means small, poorly fitted or top-dose-only effect, or a change in a side signal; inactive means no such curve, though single readings can be large or run the other way; the % refers to the signal ratio;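 further: cells stimulated with carbachol in lithium chloride buffer; higher means more IMPase inhibition seen as more IP1 and lower FRET ratio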
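Seeded CHO-M1 cells were dosed with compound at up to 46 uM, stimulated with carbachol for 30 min, then lysed in IP-One detection reagents. Higher IP1 lowers the TR-FRET signal.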
A number is an active result; i = inactive; ? = inconclusive; nt = no result given; [ ] = another dose, or the depositor's remark. Unless noted, the call rests on the fitted dose curve; in most records, active means well fitted inhibition curve with a large enough effect (not every such curve was filed as active); inconclusive means small, poorly fitted or top-dose-only effect, or another doubt; inactive means no such curve, though single readings can be large or run the other way.

SMILES	ALDH1A1 inh	NPSR antag	HPGD block	IMPase Li cell	PNC assembly inh	IMPase cell inh
c1ccc(CNc2ncnc3c2cnn3-c2ccccc2)cc1	i	i	nt	nt	i	i
COc1cccc(CNC(=O)CN(C)S(=O)(=O)c2cccc3cccnc23)c1	nt	i	nt	nt	nt	nt
Cc1cccc(C)c1NC(=O)CN(C)CC(=O)Nc1ccccc1Br	i	i	i	i	i	i
O=C(NCc1ccccn1)c1c(Cl)cccc1Cl	i	i	i	i	i	i
CCOc1ccc(OCc2ccc(C(=O)N3CCCC(C)C3)cc2)cc1 (stereo not given)	?	i	nt	i	nt	nt
CCCS(=O)(=O)c1nc(S(=O)(=O)c2ccc(C)cc2)c(NCCN2CCOCC2)s1	14µM	i	i	i	-107	i
CCn1c2ccccc2c2nnc(NN)nc21	16µM	i	i	i	i	nt
CN(C)S(=O)(=O)c1cccc(NC(=O)COC(=O)c2ccc(Br)o2)c1	i	i	i	i	i	i
CC1CCC/C(=C\Nc2ccc(C(=O)O)cc2)C1=O (stereo not given)	14.1µM	i	nt	i	nt	nt
O=C(O)CSc1nc2c(c(C(F)(F)F)n1)CCc1ccccc1-2	i	i	nt	i	nt	nt
O=C(c1ccccc1)c1ccc(O)cc1O	i	i	nt	i	nt	nt
COc1cccc(C2C3CN(C)CC=C3C(C#N)=C(N)C2(C#N)C#N)c1OC (stereo not given)	?	i	?	i	?	i
COCCn1c(=O)c(-c2cccs2)nc2cnc(N3CCOCC3)nc21	?	nt	nt	11.2µM	nt	nt
COc1ccc(/C=C(\C#N)C(=O)NCC2CCCO2)cc1OC (stereo not given)	?	i	22µM	i	?	i
Nn1c(SCC(=O)Nc2ccc(F)cc2F)nnc1-c1cccnc1	?	i	nt	nt	i	i
O=C(NNc1nc2ccccc2s1)Nc1ccc(Cl)c(Cl)c1	nt	i	nt	nt	nt	nt
C=CCn1cc(C(=O)NCC2CCCO2)c(=O)c2cc(S(=O)(=O)N3CCCCCC3)ccc21 (stereo not given)	13µM	i	i	i	i	i
NNC(=O)/C(=N/Nc1ccccc1)S(=O)(=O)c1ccc(Cl)cc1	12.6µM	i	i	i	?	nt
C/C(=N\Nc1nc(C)c(C)s1)c1ccc([N+](=O)[O-])cc1	12.6µM	i	nt	i	nt	nt
Cc1cccc(-n2cc(C#N)c(=O)[nH]c2=O)n1	i	i	i	i	?	nt
O=C(NCc1cccc(C(F)(F)F)c1)c1cccc(S(=O)(=O)NCc2ccccc2)c1	i	i	i	i	i	nt
N#CCCN1CCN(C(=S)c2ccc(-c3cccc(Cl)c3)o2)CC1	11.2µM	i[7.67 µM]	28.2µM	i	i	i
O=c1c(CN2CCN(c3ccccn3)CC2)coc2ccccc12	25.1µM	i	i	i	i	nt
COc1ccccc1CN1CCNC(=O)C1CC(=O)NCCCn1cccn1 (stereo not given)	25µM	i	nt	i	nt	nt
COc1cc(/C=C(\C#N)C(=O)Nc2cccc3ncccc23)cc(OC)c1OC	i	i	i	i	i	nt
SMILES	ALDH1A1 inh	NPSR antag	HPGD block	IMPase Li cell	PNC assembly inh	IMPase cell inh
C/C(=N\NC(=O)CNc1cccc(C(F)(F)F)c1)c1ccc(Br)cc1	?	i	i	i	i	i
Cc1cc(C)nc(SC2=CS(=O)(=O)c3ccccc32)n1	i	i	i	i	i	i
Cc1ccc(-c2cc(C(=O)NCCCn3ccnc3)c3cc(Br)ccc3n2)o1	?	i	?	i	?	?
COc1ccc(OC)c2c1C(=O)c1ccccc1C2=O	7.94µM	i	i	i	i	i
CCCCOC(=O)c1ccc(NC(=O)C(=O)NCCN(C)C)cc1	nt	i	nt	nt	nt	nt
O=C(c1cccc(COc2cccc3ccccc23)c1)N1CCCC1	i	i	20µM	i	i	i
Cc1cc(C(=O)CSc2nnnn2C)c(C)n1Cc1ccco1	28.2µM	i	nt	nt	nt	nt
CC(=O)Nc1cc(OC(=O)c2ccco2)cc(OC(=O)c2ccco2)c1	i	i	i	i	i	i
O=S(=O)(CCc1ccccc1)/N=C/c1cccs1	?	i	i	i	-103.0	i
COc1cc([N+](=O)[O-])ccc1NC(=O)CSc1nc2ccccc2n1-c1ccccc1	10µM	i	i	i	i	nt
CCOC(=O)C1CCN(c2ncnc3c2cnn3-c2ccccc2)CC1	?	i	i	i	i	i
O=C(CC(Cc1ccccc1)c1ccco1)NC1CCCCC1 (stereo not given)	i	i	14µM	i	i	i
COc1ccc(-c2oc(NC(=O)CSc3ncn[nH]3)c(C#N)c2-c2ccc(OC)cc2)cc1	i	?	i	i	i	i
CCCC/C(=N\NC(=O)c1ccc(Br)o1)c1ccccc1	i	i	i	i	-114	nt
O=c1[nH]c(-c2ccccc2Cl)nc2c1sc(=S)n2-c1ccccc1	?	i	nt	i	nt	nt
CC1CCc2c(C(=O)Nc3ccccn3)csc2C1 (stereo not given)	nt	i	nt	nt	nt	nt
Fc1ccc(N=c2ssnc2Cl)c(F)c1	2.5µM	i	nt	i	nt	nt
COc1ccccc1NC(=O)Cc1cccs1	i	i	i	i	i	i
COc1ccc(/C(O)=C2/C(=O)C(=O)N(CCN(C)C)C2c2cccnc2)cc1OC (stereo not given)	i	i	nt	i	nt	nt
N#CCCN1CCN(S(=O)(=O)c2ccc(C#N)cc2)CC1	i	i	i	i	i	i
COc1ccc(NC(=O)c2ccccc2N(Cc2ccccc2)S(C)(=O)=O)cc1OC	i	i	nt	i	nt	nt
Cc1ccccc1-c1cc(C(=O)Nc2nc3c(s2)CCCC3)c2ccccc2n1	?	i	?	i	-100.0	i
O=C(C1=C[C@H](c2ccc(C(F)(F)F)cc2)C[C@H](OCCCCO)O1)N1CCOCC1	i	i	nt	i	nt	nt
N[C@H](Cc1cc(I)c(Oc2cc(I)c(O)c(I)c2)c(I)c1)C(=O)O	i	nt	i	i	nt	i
COc1ccc(N2C(=O)CC(N3CCN(S(=O)(=O)c4cc(C)ccc4C)CC3)C2=O)cc1 (stereo not given)	i	i	nt	i	nt	nt
SMILES	ALDH1A1 inh	NPSR antag	HPGD block	IMPase Li cell	PNC assembly inh	IMPase cell inh
COc1cccc(-c2nn3c(-c4ccccn4)nnc3s2)c1	i	i	32µM	i	i	i
O=S(=O)(NC(=S)NC1CCCCC1)c1ccc(Cl)cc1	25µM	i	nt	i	nt	nt
O=S(=O)(c1ccccc1C(F)(F)F)N1C=CC(C(F)(F)F)=NCC1	i	i	nt	nt	nt	nt
O=C(CS(=O)(=O)c1ccccc1)c1ccc2c(c1)OCCO2	?	i	?	i	?	i
CSC(=N)N	i	?	i	i	nt	i
CCOc1ccc(N2C(=O)CC(Sc3nc(C)cc(C)c3C#N)C2=O)cc1 (stereo not given)	14µM	i	i	i	i	i
Cc1cc(C(=O)CCl)c(C)n1CCc1ccc(Cl)cc1	0.178µM	?	nt	i	nt	nt
